# Sampled rows, rich in hits. Any-hit rate of the full collection: about 14%.
# CHX counter = counter-screen for Shiga toxin inhibitors: cycloheximide protein synthesis inhibition; cell reporter, cycloheximide protein synthesis inhibition counterscreen; max response, %; actives 12% (n = 300,000); in the data active = max response mostly above about 13%, no sharp cut-off; inactive = mostly below about 14%; also: read at 38.3 µM for the half of the compounds with a filed dose; 0% is about no effect
# Giardia FBPA inh-1 = Giardia lamblia aldolase inhibition; A8B2U2; purified Giardia FBPA; Potency, µM (doses to about 59.6 µM), for the others: at the highest dose activity, negative = inhibition, hits mostly inhibitors; actives 0.71% (n = 290,000); also: potency is read from the fitted curve at half-maximal effect; % is scaled to controls: 0 for no effect and ±100 for the full control effect; nearly all actives have a fitted effect of over 55% in size
# Target sequence (A8B2U2 whole entry, looked up): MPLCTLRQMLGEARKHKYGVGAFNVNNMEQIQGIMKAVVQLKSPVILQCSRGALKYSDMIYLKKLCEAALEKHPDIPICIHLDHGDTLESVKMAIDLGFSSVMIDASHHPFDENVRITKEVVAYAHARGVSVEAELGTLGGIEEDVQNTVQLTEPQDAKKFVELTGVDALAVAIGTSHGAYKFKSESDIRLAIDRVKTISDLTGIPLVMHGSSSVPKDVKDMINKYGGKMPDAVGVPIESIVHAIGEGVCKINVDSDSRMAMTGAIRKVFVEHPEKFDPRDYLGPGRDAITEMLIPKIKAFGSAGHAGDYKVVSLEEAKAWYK
#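 Giardia FBPA (40 nM reagent) was preincubated 10 min at RT with compound (up to 57.5 uM final), then substrate plus GAPDH/TPI/NAD/arsenate coupling system with diaphorase/resazurin was added; resorufin fluorescence (525/598 nm) was read after 20 min.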
# LmPK inhibitor = blocks Leishmania mexicana pyruvate kinase activity | purified LmPK, Kinase-Glo ATP luminescence, 1 h | Potency, µM (highest dose often 57.5 µM), for the others: at the top dose activity change, negative = inhibition, usual class: inhibitors | actives 0.37% (n = 290,000) | AID 1721; also: potency is read from the fitted curve at half-maximal effect; % is scaled to controls: 0 for no effect and ±100 for the full control effect
#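 Purified LmPK (0.1 nM) converted ADP (0.1 mM) to ATP with PEP (0.5 mM) in imidazole buffer pH 7.2 with KCl and MgCl2, 1 h at room temperature. ATP was read by Kinase-Glo luminescence; data normalized to uninhibited and no-enzyme controls.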
# NS1 inh = inhibitors of influenza NS1 protein function | Potency, µM (top dose mostly 46.1 µM), for the others: at the highest dose activity, positive = more growth | actives 0.4% (n = 270,000); calls by dose curve; also: potency is read from the fitted curve at half-maximal effect; actives are rising curves; nearly all actives have a fitted effect of over 50% in size
#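 Read-out: OD600 growth recovery of NS1-expressing budding yeast. Cells grown overnight at 30C in -URA glucose medium, washed, resuspended and diluted 1:100 in 2% galactose assay medium, pH 6.0. Same strain lacking NS1 served as positive control.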
# Shiga toxin inh = inhibitors of Shiga toxin in Vero cells | Vero cells, Shiga toxin protein synthesis inhibition reporter | inhibition, % at 38.7 µM | actives 9.2% (n = 290,000) | AID 2315; in the data active = inhibition mostly above about 28%, no sharp cut-off; inactive = mostly below about 43%; also: 0% is about no effect
# Giardia growth = blocks growth of Giardia lamblia trophozoites | shares compounds with Giardia FBPA inh-1 | Giardia lamblia trophozoite growth inhibition | Potency, µM (doses to about 57.5 µM), for the others: at the highest dose activity change, negative = inhibition, hits mostly inhibitors | actives 5% (n = 1,500) | AID 2785;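 also: potency is read from the fitted curve at half-maximal effect; trophozoites exposed to compound for 48 h at 37 °C; % is scaled to controls: 0 for no effect and ±100 for the full control effect; nearly all actives have a fitted effect of over 70% in size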
# Mammalian tox = toxic to mammalian cells in Giardia aldolase counter-screen | AID 2786 | shares compounds with Giardia FBPA inh-1 | Potency, µM (doses to about 57.5 µM), for the others: at the top dose viability change, negative = toxicity, usual class: inhibitors | mammalian cell viability counter-screen, qHTS | actives 4% (n = 1,500);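 also: Chinese hamster ovary cells used as mammalian cytotoxicity surrogate; viability measured as cellular ATP by luminescence; potency is read from the fitted curve at half-maximal effect; compound exposure lasted 48 h before reading; % is scaled to controls: 0 for no effect and ±100 for the full control effect; nearly all actives have a fitted effect of over 60% in size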
# Giardia FBPA inh-2 = confirmation of Giardia fructose-bisphosphate aldolase inhibitors; purified Giardia aldolase enzyme activity, qHTS; actives 5% (n = 1,500); Potency, µM (series often up to 57.5 µM), for the others: at the highest dose activity change, negative = inhibition, most hits filed as inhibitors; shares compounds with Giardia FBPA inh-1; AID 2787; also: potency is read from the fitted curve at half-maximal effect; % is scaled to controls: 0 for no effect and ±100 for the full control effect; nearly all actives have a fitted effect of over 45% in size
# Rabbit aldolase = selectivity test for Giardia aldolase inhibitors: rabbit aldolase | actives 4% (n = 1,500) | AID 2794 | Rabbit muscle FBPA enzyme inhibition, selectivity counter-screen | shares compounds with Giardia FBPA inh-1 | Potency, µM (highest dose often 57.5 µM), inactives show top-dose activity, negative = inhibition, actives largely listed as inhibitors; also: potency is read from the fitted curve at half-maximal effect; % is scaled to controls: 0 for no effect and ±100 for the full control effect; nearly all actives have a fitted effect of over 60% in size
# Target sequence (P00883 whole entry, looked up): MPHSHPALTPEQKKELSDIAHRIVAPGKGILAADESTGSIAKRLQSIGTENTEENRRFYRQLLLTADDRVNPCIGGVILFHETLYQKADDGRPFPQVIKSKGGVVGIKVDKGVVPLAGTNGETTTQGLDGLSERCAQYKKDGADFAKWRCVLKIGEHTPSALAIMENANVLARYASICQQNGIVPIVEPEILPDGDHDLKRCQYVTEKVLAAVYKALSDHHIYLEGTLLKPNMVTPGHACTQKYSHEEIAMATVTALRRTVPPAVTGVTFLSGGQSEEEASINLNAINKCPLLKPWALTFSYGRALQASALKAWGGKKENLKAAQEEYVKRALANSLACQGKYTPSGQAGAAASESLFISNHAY
# GAPDH counter = GAPDH inhibition flagged for Giardia aldolase hits; Potency, µM (highest dose often 57.5 µM), inactives show at the top dose activity change, negative = inhibition, actives largely listed as inhibitors; shares compounds with Giardia FBPA inh-1; actives 6% (n = 1,500); GAPDH coupling enzyme counterscreen, biochemical, qHTS; also: potency is read from the fitted curve at half-maximal effect; % is scaled to controls: 0 for no effect and ±100 for the full control effect; nearly all actives have a fitted effect of over 55% in size
# Active calls of the source: *; u = inconclusive; x = no result given; [ ] = remark or other dose. Unless noted, calls follow the shape of the dose curve; as a rule, active = well fitted curve in the direction sought with a large enough effect; inconclusive = small, poorly fitted or top-dose-only effect, or another doubt; inactive = no such curve, though single readings can be large; an effect the other way counts as inactive or inconclusive.
SMILES,CHX counter,Giardia FBPA inh-1,LmPK inhibitor,NS1 inh,Shiga toxin inh,Giardia growth,Mammalian tox,Giardia FBPA inh-2,Rabbit aldolase,GAPDH counter
CCc1nnc(N/N=C\c2ccc(OC(C)=O)c(OC)c2)n1N,1.9,15.8µM*,-2.4%,-5.3%,11.0,-3.4%[38.3 µM],-28.0%,3.66µM*,5.17µM*,5.8µM*
O=C(O)/C=C/C(=O)Nc1ccc(Oc2ccccc2)cc1,7.5,29.8%,4.2%,-3.5%,28.8,x,x,x,x,x
Cc1noc(C)c1S(=O)(=O)N1CCCC(C(=O)NCc2ccccc2Cl)C1 (centres undefined),-2.4,3.7%,8.6%,0.2%,-7.0,x,x,x,x,x
CSc1ccc(-c2sc(Nc3ccccc3)n[n+]2-c2ccccc2)cc1,35.5*,25.1µM*,-14.2%,-0.7%,53.2*,-28.3%,-24.2%,-0.6%,8.8%,1.7%
CCOC(=O)c1[nH]c(C)c(C(=O)NCCC2=CCCCC2)c1C,13.3,6.1%,2.7%,-9.0%,36.0,x,x,x,x,x
COc1cccc2[nH]c(C(=O)NC(C)c3ccccc3)cc12 (centres undefined),-2.6,-3.3%,3.7%,-16.5%,-4.9,x,x,x,x,x
CCOc1ccc(OCC)c(NC(=O)CN2CCN(CC(=O)NC(C)C)CC2)c1,-4.3,31.6µM*,-6.7%,1.7%,-16.3,24.6%,-12.0%,-1.0%,2.3%,8.3%
NNC(=S)NCc1ccco1,-1.0,17.7µM*,2.2%,-1.7%,19.6,-4.5%[10.4 µM],-0.2%,2.0%,13.1%,3.9%
O=C(N/N=C/C=C/c1ccccc1[N+](=O)[O-])c1ccncc1,-3.7,u,-4.7%,6.5%,6.5,x,x,x,x,x
Nc1cccc(-c2cn3cccnc3n2)c1,24.8,3.5%,-6.6%,x,39.4,x,x,x,x,x
COc1ccc(C(=O)N=C2SC3CS(=O)(=O)CC3N2Cc2ccc(F)cc2)cc1 (centres undefined),16.2,2.4%,2.5%,-6.0%,14.8,x,x,x,x,x
COC(=O)c1sc(NC(=S)NC(=O)c2cc(OC)c(OC)c(OC)c2)nc1C,-1.4,3.16µM*,-0.7%,14.8%,-7.4,1.5%[10.4 µM],-8.2%,7.1%,7.1%,10.3%
CCN(CC)C(=S)NC(=O)c1cc(OC)c(OC)c(OC)c1,1.8,17.7µM*,-0.1%,8.9%,20.7,8.4%,-5.0%,-0.1%,6.1%,2.5%
Cn1c(=O)n(CC(=O)NCC2CCCO2)c(=O)c2c3c(sc21)COC(C)(C)C3 (centres undefined),-3.7,-2.3%,1.8%,4.2%,17.3,x,x,x,x,x
O=C(O)CC/C(=N/Nc1ncc(C(F)(F)F)cc1Cl)C(=O)O,-3.0,11.2µM*,-2.6%,0.4%,35.1,15.8µM*,-4.8%,0.6%,10.1%,10.1%
O=C(O)CNC(=O)c1ccc(Oc2c(F)c(F)c(Oc3ccc(C(=O)NCC(=O)O)cc3)c(F)c2F)cc1,-3.1,8.1%,1.7%,8.9%,-11.1,x,x,x,x,x
O=C(N/N=C/c1ccccn1)c1cc(-c2ccccc2Cl)n[nH]1,35.3*,15.8µM*,-0.8%,x,95.2*,-19.0%,-8.5%,-7.9%,-13.6%,-18.4%
CN(C)S(=O)(=O)c1ccc(Nc2ccc(-c3ccc4c(c3)OCCO4)nn2)cc1,-1.5,-1.9%,-0.9%,0.9%,25.0,x,x,x,x,x
O=S(=O)(Nc1ccc(Cl)cc1)c1ccc(N2CCOCC2)c(NC(=S)NCCN2CCOCC2)c1,6.9,5µM*,-1.6%,x,18.3,-0.8%[38.3 µM],3.0%,u,39.8µM*,39.8µM*
CCCNC(=O)NS(=O)(=O)c1ccc(Cl)cc1,-3.4,-10.2%,4.5%,-0.4%,-10.0,x,x,x,x,x
O=C(N/N=C/c1ccccn1)c1cc(-c2ccccc2)nc2ccccc12,7.1,14.1µM*,1.7%,u,26.4,24.3%,u,10.4%,6.6%,-2.0%
CCn1ncc(NC(=S)Nc2ccc(OC)c(OC)c2)c1C(N)=O,5.5,15.8µM*,-6.8%,3.8%,33.2,-29.8%,-5.9%,-15.3%,-4.9%,-4.6%
CCN(CC)c1ccc(N)cc1S(=O)(=O)Nc1ccccc1OC,-1.8,15.8µM*,-13.6%,-1.8%,13.9,12.7%[10.4 µM],-0.4%,1.3%,3.6%,16.4%
CCOc1ccccc1NC(=O)C1C2CCC(O2)C1C(=O)O (centres undefined),-1.1,1.4%,-0.2%,-6.6%,13.3,x,x,x,x,x
Cc1ccc(S(=O)(=O)NC(=O)COc2ccccc2C)c(C)c1,2.3,x,-0.1%,-37.4%,-6.2,x,x,x,x,x
SMILES,CHX counter,Giardia FBPA inh-1,LmPK inhibitor,NS1 inh,Shiga toxin inh,Giardia growth,Mammalian tox,Giardia FBPA inh-2,Rabbit aldolase,GAPDH counter
Cc1nnc(N/N=C/c2cccc(OCc3ccc(Cl)c(Cl)c3)c2)n1N,39.0*,17.7µM*,-2.6%,-10.9%,46.9*,u,1.4%,u,-18.9%,u
COc1ccc2nc(SCC(=O)N3CCCCC3)c(C#N)cc2c1,-1.9,-10.7%,0.2%,4.8%,-3.3,x,x,x,x,x
COc1ccc(C)cc1Nc1n[n+](-c2ccccc2)c(-c2ccc(NC(C)=O)cc2)s1,2.3,22.4µM*,-6.0%,16.4%,0.4,u,1.1%,3.7%,-4.7%,11.5%
CCCCC/C=C\C/C=C\C/C=C\C/C=C\CCCCCC(=O)NCC(=O)O,x,1.7%,x,x,x,x,x,x,x,x
COc1ccc(OCc2cc(C(=O)NCCN3CCCC(O)C3)no2)c(Cl)c1 (centres undefined),2.0,x,2.5%,10.9%,4.4,x,x,x,x,x
COc1ccccc1CCc1nnc(CCC(=O)NC(C)Cc2cccnc2)o1 (centres undefined),1.9,8.3%,2.5%,-2.5%,-13.1,x,x,x,x,x
COc1cc2c(cc1/C=C/C(=O)O)OC(C)C2 (centres undefined),11.1,8.1%,3.2%,x,-8.9,x,x,x,x,x

# Compound activity from PubChem BioAssay.
